Hit rate of the full screen: of about 5,500 compounds, about 2,000 (36%) were called active. About 18% were inconclusive and are not listed. Rule as the data show it: active = normalized growth mostly below about 0.91 (no sharp cut-off); inconclusive = no clear call, values can overlap the other calls; inactive = mostly above about 0.92. The list shows a part of the results.
Test: chemical genetic growth profiling, strain panel (AID 1159580);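 also: tested at 20 µM; growth read once vehicle control cultures reached saturation at 30 °C; 1 = growth at the plate median or of vehicle wells; lower values mean less growth of the strain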
Details: growth OD

Measured: normalized growth

CC(=O)OC1CCC2(C)C(CC(OC(C)=O)C3(C)C4=CC(=O)OC(c5ccoc5)C4(C)CCC23)C1(C)C (stereo unspecified)
inactive: S. cerevisiae deletion strains, locus YAL013W, strain DEP1, active compounds read low 0.989 | S. cerevisiae deletion strains, locus YBR021W, strain FUR4, active compounds read low 1.02 | S. cerevisiae deletion strains, locus YBR229C, strain ROT2, active compounds read low 1 | S. cerevisiae deletion strains, locus YCL029C, strain bik1, active compounds read low 0.995 | S. cerevisiae deletion strains, locus YDL035C, strain GPR1, active compounds read low 0.972 | S. cerevisiae deletion strains, locus YDL074C, strain BRE1, active compounds read low 0.791 | S. cerevisiae deletion strains, locus YDL101C, strain DUN1, active compounds read low 0.995 | S. cerevisiae deletion strains, locus YDL134C, strain PPH21, active compounds read low 0.989 | S. cerevisiae deletion strains, locus YDL185W, strain tfp1, active compounds read low 0.963 | S. cerevisiae deletion strains, locus YDL192W, strain arf1, active compounds read low 0.998 | S. cerevisiae deletion strains, locus YDR101C, strain arx1, active compounds read low 1.01 | S. cerevisiae deletion strains, locus YDR150W, strain NUM1, active compounds read low 0.98 | S. cerevisiae deletion strains, locus YDR162C, strain NBP2, active compounds read low 1.01 | S. cerevisiae deletion strains, locus YDR318W, strain mcm21, active compounds read low 0.992 | S. cerevisiae deletion strains, locus YDR388W, active compounds read low 1 | S. cerevisiae deletion strains, locus YDR502C, strain sam2, active compounds read low 1.01 | S. cerevisiae deletion strains, locus YEL061C, strain CIN8, active compounds read low 1.01 | S. cerevisiae deletion strains, locus YER110C, active compounds read low 1 | S. cerevisiae deletion strains, locus YER155C, strain BEM2, active compounds read low 0.997 | S. cerevisiae deletion strains, locus YER167W, strain BCK2, active compounds read low 0.994 | S. cerevisiae deletion strains, locus YGL078C, strain dbp3, active compounds read low 0.993 | S. cerevisiae deletion strains, locus YGL086W, strain mad1, active compounds read low 0.969 | S. cerevisiae deletion strains, locus YGL248W, strain PDE1, active compounds read low 1.01 | S. cerevisiae deletion strains, locus YGR078C, strain PAC10, active compounds read low 0.948 | S. cerevisiae deletion strains, locus YGR135W, strain pre9, active compounds read low 1.04 | S. cerevisiae deletion strains, locus YGR229C, strain SMI1, active compounds read low 0.986 | S. cerevisiae deletion strains, locus YGR252W, strain gcn5, active compounds read low 0.961 | S. cerevisiae deletion strains, locus YHR030C, strain SLT2, active compounds read low 0.998 | S. cerevisiae deletion strains, locus YHR079C, strain IRE1 (second series), active compounds read low 0.972 | S. cerevisiae deletion strains, locus YHR094C, strain hxt1, active compounds read low 0.989 | S. cerevisiae deletion strains, locus YHR129C, strain ARP1, active compounds read low 1 | S. cerevisiae deletion strains, locus YHR200W, strain rpn10, active compounds read low 1 | S. cerevisiae deletion strains, locus YIL066C, strain RNR3, active compounds read low 0.973 | S. cerevisiae deletion strains, locus YIL073C, strain SPO22, active compounds read low 0.882 | S. cerevisiae deletion strains, locus YIL125W, strain kgd1, active compounds read low 1 | S. cerevisiae deletion strains, locus YIR030C, strain dcg1, active compounds read low 1 | S. cerevisiae deletion strains, locus YJL095W, strain BCK1, active compounds read low 1.01 | S. cerevisiae deletion strains, locus YJL134W, strain LCB3, active compounds read low 1 | S. cerevisiae deletion strains, locus YJL168C, strain set2, active compounds read low 1 | S. cerevisiae deletion strains, locus YJL187C, strain SWE1 (second series), active compounds read low 0.994 | S. cerevisiae deletion strains, locus YJR043C, strain POL32, active compounds read low 0.997 | S. cerevisiae deletion strains, locus YJR075W, strain HOC1, active compounds read low 1.01 | S. cerevisiae deletion strains, locus YKL009W, strain mrt4, active compounds read low 0.988 | S. cerevisiae deletion strains, locus YKL068W, active compounds read low 0.982 | S. cerevisiae deletion strains, locus YKL085W, strain MDH1 (second series), active compounds read low 0.994 | S. cerevisiae deletion strains, locus YKL085W, strain MDH1, active compounds read low 0.994 | S. cerevisiae deletion strains, locus YKL190W, strain CNB1, active compounds read low 0.977 | S. cerevisiae deletion strains, locus YKR001C, strain vps1, active compounds read low 0.974 | S. cerevisiae deletion strains, locus YLR039C, strain RIC1, active compounds read low 0.986 | S. cerevisiae deletion strains, locus YLR058C, strain SHM2, active compounds read low 0.989 | S. cerevisiae deletion strains, locus YLR102C, strain apc9, active compounds read low 0.995 | S. cerevisiae deletion strains, locus YLR262C, strain YPT6, active compounds read low 0.954 | S. cerevisiae deletion strains, locus YLR268W, strain sec22, active compounds read low 1.03 | S. cerevisiae deletion strains, locus YLR330W, strain CHS5, active compounds read low 0.995 | S. cerevisiae deletion strains, locus YLR342W, strain FKS1 (second series), active compounds read low 0.996 | S. cerevisiae deletion strains, locus YLR371W, strain rom2, active compounds read low 0.983 | S. cerevisiae deletion strains, locus YLR418C, strain cdc73, active compounds read low 1.01 | S. cerevisiae deletion strains, locus YML016C, strain PPZ1, active compounds read low 1 | S. cerevisiae deletion strains, locus YML032C, strain rad52, active compounds read low 0.986 | S. cerevisiae deletion strains, locus YML124C, strain tub3, active compounds read low 1 | S. cerevisiae deletion strains, locus YMR078C, strain ctf18, active compounds read low 1 | S. cerevisiae deletion strains, locus YMR223W, strain ubp8, active compounds read low 0.99 | S. cerevisiae deletion strains, locus YMR263W, strain SAP30, active compounds read low 0.982 | S. cerevisiae deletion strains, locus YMR307W, strain GAS1, active compounds read low 0.924 | S. cerevisiae deletion strains, locus YNL067W, strain RPL9B, active compounds read low 0.99 | S. cerevisiae deletion strains, locus YNL128W, strain TEP1, active compounds read low 1 | S. cerevisiae deletion strains, locus YNL153C, strain GIM3, active compounds read low 0.989 | S. cerevisiae deletion strains, locus YNL233W, strain BNI4, active compounds read low 1 | S. cerevisiae deletion strains, locus YNL250W, strain rad50, active compounds read low 0.985 | S. cerevisiae deletion strains, locus YNL271C, strain bni1, active compounds read low 1 | S. cerevisiae deletion strains, locus YNL298W, strain CLA4, active compounds read low 1.01 | S. cerevisiae deletion strains, locus YNL307C, strain MCK1, active compounds read low 0.995 | S. cerevisiae deletion strains, locus YNL322C, strain KRE1, active compounds read low 0.992 | S. cerevisiae deletion strains, locus YNR052C, strain pop2, active compounds read low 0.999 | S. cerevisiae deletion strains, locus YOL006C, strain TOP1, active compounds read low 0.937 | S. cerevisiae deletion strains, locus YOL012C, strain htz1 1.25 | S. cerevisiae deletion strains, locus YOL147C, strain pex11, active compounds read low 0.995 | S. cerevisiae deletion strains, locus YOR061W, strain CKA2, active compounds read low 0.996 | S. cerevisiae deletion strains, locus YOR069W, strain VPS5, active compounds read low 0.998 | S. cerevisiae deletion strains, locus YOR136W, strain idh2, active compounds read low 1 | S. cerevisiae deletion strains, locus YOR144C, strain elg1, active compounds read low 0.994 | S. cerevisiae deletion strains, locus YOR184W, strain ser1, active compounds read low 0.976 | S. cerevisiae deletion strains, locus YOR316C, strain cot1, active compounds read low 1 | S. cerevisiae deletion strains, locus YPL055C, strain LGE1, active compounds read low 0.908 | S. cerevisiae deletion strains, locus YPL241C, strain CIN2, active compounds read low 0.987 | S. cerevisiae deletion strains, locus YPR119W, strain clb2, active compounds read low 1 | S. cerevisiae deletion strains, locus YPR141C, strain kar3, active compounds read low 0.998 | S. cerevisiae deletion strains, locus YPR163C, strain tif3, active compounds read low 0.999 | S. cerevisiae deletion strains, locus YPR167C, strain met16, active compounds read low 1 | S. cerevisiae deletion strains, strain wtn01, active compounds read low 0.999 | S. cerevisiae strains, strain wild type, active compounds read low 0.996

Reference: PubChem BioAssay AID1159580 (chemical genetic matrix, 2015)
